From PubChem
ALR inh: blocks human ALR sulfhydryl oxidase activity. purified ALR, DTT oxidation, H2O2 HRP-luminol luminescence. AID 485317. inhibition, % (concentration not given with the values). P55789. 290,000 compounds, 3.8% hits;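 active = mean replicate inhibition above about 79%, with every replicate also reaching it, limit read from the data; inconclusive = only one of the two criteria met; inactive = mean below limit and not every replicate reaching it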
Target sequence (P55789 whole entry, looked up): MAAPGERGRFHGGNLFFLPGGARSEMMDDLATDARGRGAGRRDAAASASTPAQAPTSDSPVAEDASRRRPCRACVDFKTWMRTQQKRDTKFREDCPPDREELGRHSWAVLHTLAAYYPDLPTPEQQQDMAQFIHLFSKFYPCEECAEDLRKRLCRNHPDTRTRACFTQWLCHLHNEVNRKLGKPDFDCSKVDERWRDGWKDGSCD
AI-2 QS modul: modulates the Vibrio harveyi AI-2 quorum sensing system. Vibrio harveyi JMH597 AI-2 luminescence/OD600 ratio, 9 h; active compounds read low; strain lacks LuxN and CqsS sensors; 0 = neutral-control median. activity change, % at 7.5 µM. 300,000 compounds, 0.4% hits. AID 2094; in the data active = activity change below about -75%, passing the limit was not always enough; inconclusive = no clear call, values can overlap the other calls;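 also: luminescence divided by OD600 gain over 9 h not by final OD600 alone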
Mot1-301 SUMO: blocks SUMOylation pathway, rescuing yeast Mot1-301 growth; S. cerevisiae Mot1-301 growth rescue, ATP luminescence, 38.5C; percent above DMSO median, 100 means doubled; growth rescue, % at 18.8 µM; 320,000 compounds, 1% hits; AID 2716;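 active = every valid replicate shows activation above 250% relative to neutral control wells; inactive = the rest, any valid replicate at or below 250%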;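 also: OY570 slx delta 5 strain wells were the positive control but not used for scaling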
HIF act: HIF pathway transcriptional activation | U2OS HRE-luciferase reporter, luminescence; normalized: DMSO 0%, desferrioxamine 100% | activation, % at 7.5 µM (by protocol) | 300,000 compounds, 0.32% hits;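 active = mean activation of at least 10% of the iron chelator positive control signal, with at least half of replicates also reaching 10%; inconclusive = mean and replicate majority disagree about reaching 10%; inactive = mean and most replicates under 10%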
Starred values were filed as active, the others as inactive; ? = inconclusive; · = no result given. A selection: hits, their analogues and other compounds. The true share with any hit is near 4.8%.

SMILES	ALR inh	AI-2 QS modul	Mot1-301 SUMO	HIF act
COc1ccccc1C(c1nnnn1CC1CCCO1)N1CCC(C(N)=O)CC1 (stereo unspecified)	-1	22	-2	15*
O=C(Nc1ccccc1N1CCCC1)c1ccc([N+](=O)[O-])o1	?	83	-56	0
O=C(Nc1nc(-c2ccccn2)cs1)c1ccc(Cl)s1	87*	-197*	42	·
CCc1nn(CC(=O)NCc2cccnc2)c(=O)c2cc3occc3n12	7	12	-2	0
Oc1ccc(/C=N/Nc2ncc(Br)cn2)c(O)c1	26	54	1	19*
O=C(c1nc2ccccn2c1CN1CCN(c2ccccc2O)CC1)N1CCCC1	99*	14	-14	0
Cc1ccc(NC(=O)CSC2=C(C#N)C(c3ccco3)C3=C(CC(C)(C)CC3=O)N2)cc1 (stereo unspecified)	98*	44	6	-1
COc1cccc2sc(NN)nc12	98*	-14	-3	0
CCCN(Cc1nc2cc(Cl)ccc2c(=O)[nH]1)C(=O)c1ccc(S(=O)(=O)N2CCCC2)cc1	·	·	49	·
Cc1cc(-c2nnc3n2N=C(c2ccc(-c4ccccc4)cc2)CS3)n[nH]1	-11	35	-5	1
O=S(=O)(c1ccc2c(c1)CCCN2)N1CCCC1	·	·	-2	·
O=C(Cc1ccc(N2CCNC2=O)cc1)N1CCCC(Nc2cccc(F)c2)C1 (stereo unspecified)	99*	21	-4	0
CCOC(=O)CSC1=NC(=O)/C(=C\c2ccc(OC(C)=O)cc2)S1	100*	60	-2	2
O=C(c1nn2c(C(F)(F)F)cc(-c3ccccc3)nc2c1Cl)N1CCN2CCCC2C1 (stereo unspecified)	·	15	·	0
Cc1nn(Cc2ccccc2)c(C)c1CNC(=O)[C@H](C)N=C1NS(=O)(=O)c2ccccc21	-4	·	0	·
Cc1ccc(-c2csc(NC(=O)CSc3nc(C)cc(=O)[nH]3)n2)cc1	99*	21	-6	1
CCOc1cc(/C=C2/C(=N)N3C(=NC2=O)SN=C3S(C)(=O)=O)ccc1OS(=O)(=O)c1ccccc1	95*	32	6	-1
Cc1cccc(NC(=O)Nc2ccc(S(=O)(=O)Nc3onc(C)c3C)cc2)c1	50	·	38	·
Nc1ccc2nc(-c3ccc(Cl)cc3)[nH]c2c1	99*	15	-17	0
Cc1ccc(-c2n[nH]c(=S)n2C)cc1	·	15	·	0
Cn1nc(C(=O)NC2CCCCCC2)ccc1=O	-1	1	159	0
O=C(CCSCc1ccccc1Cl)NCc1ccco1	93*	13	-8	0
Nc1nc(-c2c[nH]c3ccccc23)cs1	87*	4	-7	0
O=C(COC(=O)c1ccc(O)cc1O)Nc1ccc(Cl)cn1	2	-83*	14	0
COc1ccccc1/C=C1\SC(=S)N(NS(=O)(=O)c2ccccc2)C1=O	0	49	42	1
SMILES	ALR inh	AI-2 QS modul	Mot1-301 SUMO	HIF act
Cc1ccc(N2C(=O)c3ccc(C(=O)O)cc3C2=O)cc1C	95*	46	-21	0
C[C@@]12C(=O)N(CC3CCCO3)CC(=O)N1[C@H]1c3cc(Cl)ccc3OC[C@@H]1[C@@H]2c1ccccc1 (stereo partly specified)	-5	·	19	·
CCc1cccc2c(C(=O)CSc3nnc(C4CC4)o3)c[nH]c12	0	·	-5	·
COc1ccc(CCNC(=O)CCC(=O)NC2CCCC(C)C2C)cc1OC (stereo unspecified)	-6	-6	-10	0
O=C(O)c1nccnc1C(=O)Nc1ccc(Cl)cn1	-4	5	-6	0
CC(C)NC(=O)c1ccc(CSCc2ccccc2Cl)o1	99*	11	-10	-1
CCOc1cc(/C=N/Nc2ccccc2Cl)ccc1OCC(=O)O	99*	·	27	·
O=C(N/N=C\c1ccc(O)c([N+](=O)[O-])c1)c1ccccc1-n1cccc1	52	2	-3	-1
CCN1/C(=C/C=C/c2sc3ccccc3[n+]2CC)Sc2ccccc21	100*	-29	-2	-1
COc1ccc(S(=O)(=O)N2CCCCC2)cc1NC(=O)C1COc2ccccc2O1 (stereo unspecified)	-20	25	-3	-1
CC(=O)Oc1ccc(-c2cccc(C(=O)N(C)c3ccc(O)cc3)c2)cc1	86*	10	1	-1
COc1ccc(-c2nc(CSCC(=O)N3CCN(C)CC3)c(C)o2)cc1OC	99*	8	17	0
CN(CC(=O)Nc1c(Cl)cccc1Cl)C(=O)CCNS(=O)(=O)c1ccccc1C(F)(F)F	12	27	238	-1
CCOc1ccc(C2C(C(=O)c3ccco3)=C(O)C(=O)N2CCCn2ccnc2)cc1 (stereo unspecified)	·	22	·	0
CCOC(=O)C1(CCOc2ccccc2)CCN(Cc2cnc(SC)nc2)CC1	-5	12	19	0
CCCn1nc(NS(=O)(=O)c2cccc3nonc23)c2cc3cccc(C)c3nc21	97*	5	10	-1
O=C(O[C@@H]1OC2COC(=O)c3cc(O)c(O)c(O)c3-c3c(cc(O)c(O)c3O)C(=O)O[C@@H]([C@H]1O)[C@@H]2O)c1cc(O)c(O)c(O)c1	99*	17	-12	0
Cn1c(CCNC(=O)c2ccco2)nc2cc(NC(=O)C3CCCCC3)ccc21	-5	14	-15	176*
COc1ccc(NC(=O)c2cccn(CC=C(C)C)c2=O)cc1	1	-3	331*	2
Cc1cc(C)nc(NC(=O)c2ccc(COc3ccccc3Cl)cc2)c1	97*	14	8	0
COc1cccc(/C=C2\SC(=S)N(NS(=O)(=O)c3ccc(C)cc3)C2=O)c1OC	91*	44	4	-4
COC(=O)N1C(=O)[C@](Cc2ccccc2)(c2ccccc2)N1C(=O)OC	12	35	33	-2
Cc1cc(NC(=O)CCN2CCC(C)CC2)ccc1Br	-13	6	2	0
Cc1ccc2cc3c(NS(=O)(=O)c4cccc5nonc45)nn(CC(C)C)c3nc2c1	98*	20	-12	1
CCc1ccc(NC(=O)COc2cccc(-n3cnnn3)c2)cc1	-3	5	-5	0
SMILES	ALR inh	AI-2 QS modul	Mot1-301 SUMO	HIF act
CNc1nc(N)c(C(=O)C(C)(C)C)s1	99*	2	8	0
Cc1noc(C)c1C(=O)NCCc1c(C)[nH]c2ccccc12	32	13	296*	0
CCCN1CCN(CCCNC(=O)Cn2nc(C)n3c(cc4cc(F)ccc43)c2=O)CC1	-2	3	129	0
Cc1ccc(S(=O)(=O)CCC(=O)Nc2ccccc2N2CCCC2)cc1	99*	·	11	·
COc1ccc(CNC(=O)CN(c2ccc(OC)cc2)S(=O)(=O)c2c(C)nn(C)c2C)cc1	-6	11	131	-1
O=S(=O)(NCC(c1ccco1)N1CCN(c2ccccc2F)CC1)c1ccccc1 (stereo unspecified)	1	23	10	-1
O=C(CSc1nc2ccccc2s1)Nc1ccc(Cl)c(C(=O)O)c1	99*	9	-1	0
COC(=O)c1cccc(C(=O)N2CCCC(Nc3ccc(C)c(C)c3)C2)c1 (stereo unspecified)	98*	16	-7	0
COc1ccc(-c2cc(C)no2)cc1S(=O)(=O)NCCCN1CCCCCC1	0	5	-22	0
Cc1ccc(C(=O)NCc2ccc3c(c2)OCO3)o1	9	13	1	-11
